Several values for one entry are separate records, joined by “and”; a condition that tells them apart may be missing. Identical values can stand only once. Results filed as inconclusive are left out. A call without a number means that no potency is given here. Activity calls are given as the source filed them. Unless noted, the call rests on the fitted dose curve; in most records, active means well fitted curve in the direction sought with a large enough effect; inconclusive means small, poorly fitted or top-dose-only effect, or another doubt; inactive means no such curve, though single readings can be large; an effect the other way counts as inactive or inconclusive.
How the values were obtained:
[1] = Cell Viability - LYMP2-011 (AID 969);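 further: cells exposed to compound for 24 hours; nearly all actives have a fitted effect of over 60% in size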
In short: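 Luminescent ATP read-out (CellTiter-Glo, 30 min RT) after 24 hr compound exposure at 37 C in human lymphoblastoid cells, 2500 cells/well. Decreasing ATP indicates cytotoxicity; AC50 from standard Hill fit.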

[2] = Cell Viability - LYMP2-013 (AID 970); further: series mostly up to about 92 µM; nearly all actives have a fitted effect of over 55% in size
In short: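 CellTiter-Glo luminescence (cellular ATP) read after 30 min at RT. Cells: human lymphoblastoid line, 2500/well, 24 hr compound exposure at 37 C. Tetraoctylammonium bromide positive control; AC50 via standard Hill fit of qHTS titrations.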

[3] = Cell Viability - LYMP2-015 (AID 971); further: nearly all actives have a fitted effect of over 55% in size
In short: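 qHTS cytotoxicity: 2500 cells/well, 5 hr 37 C, compound 24 hr 37 C, CellTiter-Glo 30 min RT, luminescence. Loss of ATP = toxicity; AC50 via standard Hill fit.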

[4] = Cell Viability - LYMP2-017 (AID 972);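 further: series mostly up to about 92 µM; cells exposed to compound for 24 hours at 37 °C; nearly all actives have a fitted effect of over 55% in size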
In short: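 Luminescent ATP read-out (CellTiter-Glo, 30 min RT) reports viable cell number. Cells: human lymphoblastoid line, 2500 per well, 5 hr preincubation, 24 hr compound exposure at 37 C. AC50 is derived from qHTS concentration-response data using the standard Hill model.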

[5] = Cell Viability - LYMP2-019 (AID 973); further: nearly all actives have a fitted effect of over 55% in size
In short: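 qHTS, 1536-well; 2500 cells/well; 5 hr pre-incubation, 24 hr compound exposure, 37 C; CellTiter-Glo added, 30 min RT; luminescence read; AC50 via standard Hill equation.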

[6] = Cell Viability - LYMP2-021 (AID 974)
In short: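 ATP luminescence (CellTiter-Glo, 30 min RT) after 24 h compound exposure at 37 C; 2500 human lymphoblastoid cells/well, 5 h settle beforehand. Cytotoxicity = concentration-dependent ATP drop, AC50 by Hill fit.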

[7] = Cell Viability - LYMP2-025 (AID 976); further: series mostly up to about 92 µM
In short: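 CellTiter-Glo luminescence (cellular ATP) after 24 h compound exposure at 37 C; LYMP2-025 human lymphoblastoid cells, 2500/well, complete medium. Tetraoctylammonium bromide positive control. AC50 by Hill equation fit of qHTS concentration-response.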

[8] = Cell Viability - LYMP2-002 (AID 977); further: series mostly up to about 92 µM
In short: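 In this qHTS viability screen, 2500 human lymphoblastoid cells per well receive compound for 24 hr at 37 C, and luciferase-based ATP luminescence gives the viability signal. Tetraoctylammonium bromide serves as positive control.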

[9] = Cell Viability - LYMP2-006 (AID 978);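 further: series mostly up to about 92 µM; cells exposed to compound for 24 hours; nearly all actives have a fitted effect of over 60% in size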
In short: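 Concentration-dependent loss of intracellular ATP in a human lymphoblastoid line after 24 hr treatment at 37 C was measured by CellTiter-Glo luminescence, with AC50 values obtained from standard Hill-equation modelling.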

[10] = Cell Viability - LYMP2-007 (AID 979);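 further: cells exposed to compound for 24 h before reading; nearly all actives have a fitted effect of over 60% in size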
In short: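 qHTS cytotoxicity: 2500 cells/well, 5 hr 37 C settle, compound 24 hr 37 C, CellTiter-Glo 30 min RT, luminescence. Decrease in ATP = toxicity. AC50 by standard Hill equation; tetraoctylammonium bromide positive control.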

[11] = Cell Viability - LYMP2-008 (AID 980); further: nearly all actives have a fitted effect of over 60% in size
In short: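 Luminescent ATP read-out (CellTiter-Glo, 30 min RT) after 24 hr compound exposure at 37 C of human lymphoblastoid cells in complete medium. Decrease in ATP taken as cytotoxicity; AC50 derived by standard Hill fit of qHTS concentration-response data.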

[12] = Cell Viability - LYMP2-010 (AID 981)
In short: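 qHTS cytotoxicity, 1536-well: 2500 cells/well, 5 hr settle, 24 hr compound at 37 C, CellTiter-Glo 30 min RT, luminescence read. Decrease in ATP = toxicity; AC50 via standard Hill equation. Positive control tetraoctylammonium bromide.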

[13] = Cell Viability - LYMP2-012 (AID 982)
[14] = Cell Viability - LYMP2-014 (AID 983); further: series mostly up to about 92 µM; nearly all actives have a fitted effect of over 50% in size
In short: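 2500 cells/well, 5 hr 37 C; cpd 24 hr 37 C, complete medium; CellTiter-Glo 30 min RT, luminescence; ATP loss = toxicity; AC50 via Hill eqn; tetraoctylammonium bromide positive control.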

[15] = Cell Viability - LYMP2-016 (AID 984)
In short: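 Acute toxicity in a Coriell human lymphoblastoid line is scored as loss of intracellular ATP over 24 h of treatment in complete medium. CellTiter-Glo signal is fitted across concentrations with the Hill equation to give AC50.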

[16] = Cell Viability - LYMP2-018 (AID 985); further: nearly all actives have a fitted effect of over 50% in size
In short: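 2500 cells/well; 5 hr 37 C; cmpd 24 hr 37 C, complete medium; CellTiter-Glo 30 min RT; luminescence. Tetraoctylammonium bromide positive control. AC50 via Hill fit.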

[17] = Cell Viability - LYMP2-020 (AID 986)
In short: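 qHTS, 2500 cells/well; 5 hr then 24 hr compound exposure, 37 C; CellTiter-Glo luminescence after 30 min RT; ATP decrease taken as cytotoxicity; AC50 via Hill equation; tetraoctylammonium bromide positive control.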

[18] = Cell Viability - LYMP2-024 (AID 988); further: nearly all actives have a fitted effect of over 60% in size
In short: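 ATP-based luminescence (CellTiter-Glo, 30 min RT) after 24 h compound exposure at 37 C of 2500 lymphoblastoid cells/well; decrease in ATP taken as cytotoxicity. qHTS concentration-response fitted to standard Hill equation for AC50.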

[19] = Cell Viability - LYMP1-002 - Assay at 40 hr (AID 994); further: nearly all actives have a fitted effect of over 60% in size
In short: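 qHTS cytotoxicity; 2500 cells/well, 5 hr 37 C settle, compound 40 hr 37 C. CellTiter-Glo, 30 min RT, luminescence (ATP). Concentration-response, Hill fit → AC50. Pos. ctrl tetraoctylammonium bromide.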

[20] = target: Glucocorticoid receptor (Homo sapiens) (UniProt P04150); assay: qHTS assay for small molecule agonists of glucocorticoid receptor signaling (AID 588532; active means well fitted curve in the direction sought with a large enough effect in the signal ratio, with a control signal flat; the % refers to the signal ratio); conditions: HeLa MMTV-bla, beta-lactamase ratio, agonist, 18 h; stronger effect = higher value; percent of dexamethasone control, DMSO zero
Glucocorticoid receptor (Homo sapiens), sequence (P04150 whole entry, looked up): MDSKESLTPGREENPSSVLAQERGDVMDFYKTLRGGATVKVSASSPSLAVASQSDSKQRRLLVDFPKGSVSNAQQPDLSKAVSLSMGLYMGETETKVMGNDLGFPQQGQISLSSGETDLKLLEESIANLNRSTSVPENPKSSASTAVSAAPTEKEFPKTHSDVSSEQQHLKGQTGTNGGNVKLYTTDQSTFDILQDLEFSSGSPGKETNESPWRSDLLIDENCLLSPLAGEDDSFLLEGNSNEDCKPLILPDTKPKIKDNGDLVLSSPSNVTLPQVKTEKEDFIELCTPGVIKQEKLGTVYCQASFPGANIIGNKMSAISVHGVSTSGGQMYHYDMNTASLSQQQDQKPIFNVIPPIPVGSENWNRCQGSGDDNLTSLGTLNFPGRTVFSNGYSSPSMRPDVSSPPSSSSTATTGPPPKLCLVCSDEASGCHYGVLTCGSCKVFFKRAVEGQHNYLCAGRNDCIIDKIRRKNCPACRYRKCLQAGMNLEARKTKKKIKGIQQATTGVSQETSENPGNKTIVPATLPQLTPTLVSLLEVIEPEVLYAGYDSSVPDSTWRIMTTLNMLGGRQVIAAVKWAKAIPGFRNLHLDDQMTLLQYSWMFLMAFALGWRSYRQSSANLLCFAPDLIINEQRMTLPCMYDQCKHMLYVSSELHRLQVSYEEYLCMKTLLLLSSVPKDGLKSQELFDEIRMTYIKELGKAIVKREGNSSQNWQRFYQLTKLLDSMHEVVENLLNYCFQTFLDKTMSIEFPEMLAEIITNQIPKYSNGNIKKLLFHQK
In short: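 Titration series, up to 92 uM, applied to GRE-bla HeLa cells for 18 h at 37 C. Detection by CCF4 FRET substrate after 2 h at RT.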

[21] = qHTS assay for small molecule antagonists of retinoid X receptor alpha signaling (AID 588546; active means well fitted inhibition curve with a large enough effect in the signal ratio, with a control signal flat, not every such curve was filed as active; the % refers to the signal ratio;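 further: cells stimulated with 9-cis-retinoic acid as agonist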); conditions: HEK293T RXRa-UAS-bla, beta-lactamase ratio, antagonist mode; measured here: W530 green channel, cytotoxicity proxy
In short: (§1)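 Beta-lactamase reporter inhibition, read as CCF4 fluorescence ratio (ex 405, em 460/530 nm) after 2 h at RT. HEK293T UAS-bla cells, 2500/well, were stimulated with 9-cis-RA at 500 or 100 nM final alongside test compound for 18 h at 37 C.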

[22] = target: Retinoic acid receptor RXR-alpha (Homo sapiens) (UniProt P19793); assay: as above; conditions: HEK293T RXRa-UAS-bla, beta-lactamase ratio, antagonist mode
Retinoic acid receptor RXR-alpha (Homo sapiens), sequence (P19793 whole entry, looked up): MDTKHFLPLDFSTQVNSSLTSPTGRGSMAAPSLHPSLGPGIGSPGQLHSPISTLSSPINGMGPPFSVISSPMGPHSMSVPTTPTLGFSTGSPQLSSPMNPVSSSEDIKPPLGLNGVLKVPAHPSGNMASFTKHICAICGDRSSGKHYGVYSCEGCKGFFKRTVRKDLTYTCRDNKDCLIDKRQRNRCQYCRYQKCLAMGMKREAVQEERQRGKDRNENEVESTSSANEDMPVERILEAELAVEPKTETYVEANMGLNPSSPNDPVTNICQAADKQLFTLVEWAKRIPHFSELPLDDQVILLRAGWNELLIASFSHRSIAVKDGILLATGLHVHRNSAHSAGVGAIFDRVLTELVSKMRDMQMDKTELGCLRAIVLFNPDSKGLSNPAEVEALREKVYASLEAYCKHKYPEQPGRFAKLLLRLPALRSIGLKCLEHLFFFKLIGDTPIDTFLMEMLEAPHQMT
In short: as §1

[23] = qHTS assay for small molecule disruptors of the mitochondrial membrane potential - 1 hr assay (AID 651754; calls by dose curve; further: nearly all actives have a fitted effect of over 35% in size)
In short: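 Read-out: dye fluorescence at 490 nm ex/535 nm em (monomers) and 540 nm ex/590 nm em (aggregates) in HepG2 cells. Compound exposure 1 hr at 37C, followed by 30 min dye loading.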

[24] = qHTS assay for small molecule disruptors of the mitochondrial membrane potential - 5 hr assay (AID 651755; calls by dose curve; further: nearly all actives have a fitted effect of over 40% in size)
In short: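 Seed HepG2 overnight, add compound, incubate 5 hr at 37C and 5% CO2, stain 30 min with Mito-MPS, then measure monomer (490/535 nm) and aggregate (540/590 nm) fluorescence.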

[25] = target: Tumor necrosis factor (Homo sapiens) (UniProt P01375); assay: qHTS assay to identify small molecules that stimulate Tumor Necrosis Factor-alpha (TNF-alpha) secretion (AID 651757; active means well fitted curve in the direction sought with a large enough effect in the signal ratio; the % refers to the signal ratio)
Tumor necrosis factor (Homo sapiens), sequence (P01375 whole entry, looked up): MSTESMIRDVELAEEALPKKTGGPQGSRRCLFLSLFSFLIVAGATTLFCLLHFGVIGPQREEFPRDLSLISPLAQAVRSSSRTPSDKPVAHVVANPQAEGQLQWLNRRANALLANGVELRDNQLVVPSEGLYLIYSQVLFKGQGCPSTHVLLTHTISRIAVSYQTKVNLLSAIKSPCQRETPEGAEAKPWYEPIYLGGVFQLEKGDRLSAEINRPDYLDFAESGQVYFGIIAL
In short: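 THP-1 cells, 3000/well; compound 17 hrs, 37 C; add cryptate/XL665 anti-TNF-alpha antibody pair; 3 hr RT; TR-FRET (HTRF) read of secreted TNF-alpha. Quantitative HTS format.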

[26] = qHTS assay for environmental chemicals that activate the Aryl hydrocarbon Receptor (AhR) signaling pathway (AID 651777); conditions: 1A2-DRE human hepatoma cells, luciferase, 24 h; activation: stronger effect = higher value; further: nearly all actives have a fitted effect of over 15% in size
In short: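 Concentration–response screening used 1,200 1A2-DRE cells per well, 24 hr compound exposure (37 C, 5% CO2), and One-Glo luminescence as the AhR-driven CYP1A2 reporter signal.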

[27] = target: Peroxisome proliferator-activated receptor alpha (Homo sapiens) (UniProt Q07869); assay: qHTS assay for small molecule agonists of the peroxisome proliferator-activated receptor alpha (PPARalpha) signaling pathway (AID 651778); conditions: PathHunter PPARalpha complementation, chemiluminescence, 6 h; max response: stronger effect = higher value
Peroxisome proliferator-activated receptor alpha (Homo sapiens), sequence (Q07869 whole entry, looked up): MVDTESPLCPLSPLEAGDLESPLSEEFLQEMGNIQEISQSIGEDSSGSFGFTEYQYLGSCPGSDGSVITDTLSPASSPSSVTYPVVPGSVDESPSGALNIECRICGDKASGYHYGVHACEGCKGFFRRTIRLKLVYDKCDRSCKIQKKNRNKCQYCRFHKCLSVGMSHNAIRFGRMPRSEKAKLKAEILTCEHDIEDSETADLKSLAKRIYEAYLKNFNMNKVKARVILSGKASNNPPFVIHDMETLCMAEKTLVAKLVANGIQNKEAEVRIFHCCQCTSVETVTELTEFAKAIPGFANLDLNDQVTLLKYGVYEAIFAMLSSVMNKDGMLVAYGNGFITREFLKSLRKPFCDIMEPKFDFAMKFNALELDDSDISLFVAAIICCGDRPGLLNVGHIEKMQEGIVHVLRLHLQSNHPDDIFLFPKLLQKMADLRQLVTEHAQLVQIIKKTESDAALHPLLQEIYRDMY
In short: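 Cells plated at 2,000/well and held overnight at 37 C, 5% CO2, then compound added by pin tool for 6 hr; after PathHunter detection reagent and 60 min at room temperature, chemiluminescence from enzyme complementation was read.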

[28] = qHTS assay for small molecule antagonists of the retinoid-related orphan receptor gamma (ROR-gamma) signaling pathway - cell viability counter screen (AID 720652; active means well fitted curve in the direction sought with a large enough effect in the repeat runs; an effect the other way counts as inactive or inconclusive;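 further: CHO reporter cells with doxycycline-induced ROR-gamma expression; series mostly up to about 92 µM; compound exposure lasted 16 hr before ATP read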)
In short: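 CHO RORE-LUC/TET-ROR line, 1,000 cells/well, 37 C 5% CO2 5 hr; cpd or DMSO + doxycycline induction, 16 hr. CellTiter-Glo, 30 min RT, luminescence = ATP content.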

[29] = qHTS assay for small molecule agonists of the antioxidant response element (ARE) signaling pathway measured by Nrf2-dependant transcriptional activity - cell viability counter screen (AID 720653; active means well fitted curve in the direction sought with a large enough effect in the repeat runs; an effect the other way counts as inactive or inconclusive); conditions: ARE-bla HepG2 viability, CellTiter-Glo ATP luminescence, 16 h; max response: stronger effect = lower value
In short: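 ARE-bla HepG2 cells (2,000/well) rested 5 hrs at 37C/5% CO2, then exposed to compounds in DMSO for 16 hrs. Viability was read in the same wells as intracellular ATP by luminescence, 30 min at room temperature after reagent addition.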

[30] = qHTS assay for cell viability of HEK293 cells (AID 743288); conditions: ATP luminescence (CellTiter-Glo), 18 h; max response: stronger effect = lower value; further: nearly all actives have a fitted effect of over 50% in size
In short: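 Quantitative high-throughput screen: compounds were pinned onto parental HEK293 cells (2,000 per well) after a minimum 5 h settling at 37 C, incubated 18 h at 37 C, and intracellular ATP measured by luciferase luminescence.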

[31] = qHTS assay for cell viability of the p53RE-bla HCT-116 cell line (AID 743292)
In short: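 Compound-exposed HCT-116 (p53RE-bla) cells, 4,000 per well, were kept 16 h at 37 C following a 5 h preincubation. Cell number was estimated from total ATP by CellTiter-Glo luminescence read after 30 min at room temperature.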

[32] = target: Rap guanine nucleotide exchange factor 3 (Homo sapiens) (UniProt O95398); assay: Confirmatory qHTS for agonist of cAMP-regulated guanine nucleotide exchange factor 3 (EPAC1) (AID 1645881);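 further: EPAC1 catalysed release of BODIPY-GDP from Rap1B seen as fluorescence loss; nearly all actives have a fitted effect of over 75% in size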
Rap guanine nucleotide exchange factor 3 (Homo sapiens), sequence (O95398 whole entry, looked up): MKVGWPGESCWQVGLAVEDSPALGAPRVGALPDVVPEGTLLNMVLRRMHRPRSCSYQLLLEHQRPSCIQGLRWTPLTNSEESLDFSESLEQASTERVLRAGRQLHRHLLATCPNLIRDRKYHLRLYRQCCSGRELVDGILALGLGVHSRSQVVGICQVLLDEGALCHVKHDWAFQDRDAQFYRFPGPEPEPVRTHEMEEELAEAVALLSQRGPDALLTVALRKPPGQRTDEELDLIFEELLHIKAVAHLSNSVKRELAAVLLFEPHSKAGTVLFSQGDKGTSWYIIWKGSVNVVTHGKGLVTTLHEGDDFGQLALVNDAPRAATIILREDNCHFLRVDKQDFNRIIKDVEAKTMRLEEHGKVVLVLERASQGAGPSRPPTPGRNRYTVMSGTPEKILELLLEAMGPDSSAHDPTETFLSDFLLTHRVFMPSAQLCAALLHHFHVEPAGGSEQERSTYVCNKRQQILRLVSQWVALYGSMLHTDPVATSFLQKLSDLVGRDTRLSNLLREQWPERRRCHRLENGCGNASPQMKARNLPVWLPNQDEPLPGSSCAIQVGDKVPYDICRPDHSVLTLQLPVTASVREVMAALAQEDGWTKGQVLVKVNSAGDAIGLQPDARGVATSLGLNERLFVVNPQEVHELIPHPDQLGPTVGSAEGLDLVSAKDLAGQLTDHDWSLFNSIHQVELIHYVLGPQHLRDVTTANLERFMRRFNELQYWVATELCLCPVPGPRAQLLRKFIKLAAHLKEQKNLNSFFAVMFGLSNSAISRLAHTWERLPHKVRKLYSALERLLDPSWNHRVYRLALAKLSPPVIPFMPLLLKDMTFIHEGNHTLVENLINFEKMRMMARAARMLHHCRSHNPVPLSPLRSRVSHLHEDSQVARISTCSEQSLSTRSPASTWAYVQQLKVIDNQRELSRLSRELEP

[33] = target: Rap guanine nucleotide exchange factor 4 (Homo sapiens) (UniProt Q8WZA2); assay: Confirmatory qHTS for agonist of cAMP-regulated guanine nucleotide exchange factor 4 (EPAC2) (AID 1645884);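 further: nucleotide exchange releases bodipy-GDP from Rap1 and this lowers its fluorescence; nearly all actives have a fitted effect of over 65% in size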
Rap guanine nucleotide exchange factor 4 (Homo sapiens), sequence (Q8WZA2 whole entry, looked up): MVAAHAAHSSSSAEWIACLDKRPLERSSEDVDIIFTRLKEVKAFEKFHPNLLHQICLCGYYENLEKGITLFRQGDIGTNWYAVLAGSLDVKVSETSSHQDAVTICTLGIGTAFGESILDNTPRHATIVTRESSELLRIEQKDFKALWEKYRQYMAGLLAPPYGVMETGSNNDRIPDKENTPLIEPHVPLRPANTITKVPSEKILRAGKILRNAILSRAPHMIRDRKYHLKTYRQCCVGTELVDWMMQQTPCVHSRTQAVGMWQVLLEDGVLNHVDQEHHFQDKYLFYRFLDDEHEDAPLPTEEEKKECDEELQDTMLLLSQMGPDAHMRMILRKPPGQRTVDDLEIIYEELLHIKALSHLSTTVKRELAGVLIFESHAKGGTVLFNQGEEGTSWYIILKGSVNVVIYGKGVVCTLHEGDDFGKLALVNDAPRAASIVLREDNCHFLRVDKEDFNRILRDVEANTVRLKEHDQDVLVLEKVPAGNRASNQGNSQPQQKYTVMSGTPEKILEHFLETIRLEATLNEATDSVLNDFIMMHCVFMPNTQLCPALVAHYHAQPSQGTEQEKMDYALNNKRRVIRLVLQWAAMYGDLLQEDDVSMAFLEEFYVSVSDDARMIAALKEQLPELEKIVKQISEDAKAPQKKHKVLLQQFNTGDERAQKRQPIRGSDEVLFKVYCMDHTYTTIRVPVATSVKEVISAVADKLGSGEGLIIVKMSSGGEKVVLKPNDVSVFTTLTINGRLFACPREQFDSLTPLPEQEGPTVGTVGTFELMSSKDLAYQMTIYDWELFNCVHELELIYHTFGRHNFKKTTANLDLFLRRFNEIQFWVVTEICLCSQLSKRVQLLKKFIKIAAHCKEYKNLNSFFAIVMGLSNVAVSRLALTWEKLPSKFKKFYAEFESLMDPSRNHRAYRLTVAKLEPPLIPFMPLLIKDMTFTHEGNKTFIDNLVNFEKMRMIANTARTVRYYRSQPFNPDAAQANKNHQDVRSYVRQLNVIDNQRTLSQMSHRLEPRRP

[34] = target: Rap guanine nucleotide exchange factor 3 (Homo sapiens) (UniProt O95398); assay: Counterscreen qHTS for antagonist of cAMP-regulated guanine nucleotide exchange factor 3 (EPAC1) (AID 1645888);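 further: fluorescence loss as bound BODIPY-GDP is released from Rap1B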
In short: (§2)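 Measured: fluorescence of BODIPY-GDP bound to Rap1B, which falls as exchange proceeds. Conditions include 50 uM competing GDP, 5 and 30 min reads, and a later cAMP challenge for antagonist detection.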

[35] = target: Rap guanine nucleotide exchange factor 3 (Homo sapiens) (UniProt O95398); assay: Counterscreen qHTS for agonist of cAMP-regulated guanine nucleotide exchange factor 3 (EPAC1) (AID 1645889); further: nearly all actives have a fitted effect of over 40% in size
In short: as §2

[36] = target: Nuclear receptor subfamily 1 group I member 2 (Rattus norvegicus) (UniProt Q9R1A7); assay: qHTS assay for small molecule activators of the rat pregnane X receptor (rPXR) signaling pathway (AID 651751; call rule not given here); conditions: rPXR reporter cells, luciferase (One-Glo), 24 h
Nuclear receptor subfamily 1 group I member 2 (Rattus norvegicus), sequence (Q9R1A7 whole entry, looked up): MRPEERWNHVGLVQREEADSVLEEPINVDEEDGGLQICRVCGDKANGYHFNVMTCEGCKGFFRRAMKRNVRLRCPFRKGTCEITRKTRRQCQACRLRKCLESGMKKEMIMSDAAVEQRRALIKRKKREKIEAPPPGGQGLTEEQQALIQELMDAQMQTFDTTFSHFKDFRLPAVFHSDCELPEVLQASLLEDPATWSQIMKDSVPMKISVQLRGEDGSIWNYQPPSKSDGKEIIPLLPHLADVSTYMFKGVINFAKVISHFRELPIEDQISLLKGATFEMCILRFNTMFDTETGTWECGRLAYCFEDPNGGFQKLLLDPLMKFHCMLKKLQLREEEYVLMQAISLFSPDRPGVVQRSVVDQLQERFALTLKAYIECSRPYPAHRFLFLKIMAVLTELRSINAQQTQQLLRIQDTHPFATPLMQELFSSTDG

[37] = qHTS assay for small molecule activators of the human pregnane X receptor (PXR) signaling pathway (AID 720659; call rule not given here)

C[C@H](CCC(=O)O)[C@H]1CC[C@H]2[C@@H]3CC[C@@H]4C[C@H](O)CC[C@]4(C)[C@H]3CC[C@]12C
Potency [1]: inactive
Potency [2]: inactive
Potency [3]: inactive
Potency [4]: inactive
Potency [5]: inactive
Potency [6]: inactive
Potency [7]: inactive
Potency [8]: inactive
Potency [9]: inactive
Potency [10]: inactive
Potency [11]: inactive
Potency [12]: inactive
Potency [13]: inactive
Potency [14]: inactive
Potency [15]: inactive
Potency [16]: inactive
Potency [17]: inactive
Potency [18]: inactive
Potency [19]: inactive
activation [20]: -9.27% (inactive) and -13.3% (inactive)
max response [21]: 21.6% and 12.2%
max response [22]: -5.6% (inactive) and -21.5% (inactive)
Potency [23]: inactive
Potency [24]: inactive
outcome [25]: inactive
activation [26]: 1.31% (inactive) and 0.102% (inactive)
max response [27]: 2.21% (inactive) and -0.262% (inactive)
Potency [28]: inactive
max response [29]: 1.28% (inactive) and 4.08% (inactive)
max response [30]: -8.43% (inactive) and -9.1% (inactive)
Potency [31]: 31.6 µM (active) and 35.5 µM (active)
Potency [32]: inactive
Potency [33]: inactive
Potency [34]: inactive
Potency [35]: inactive
max response [36]: 6.51% (inactive) and -5.67% (inactive)
outcome [37]: inactive

— PubChem BioAssay (NCATS)
